In the library only some 2.7% were active in any assay of this set; here they are far more common.
MPTP block – mitochondrial permeability transition pore inhibitors, primary screen, biochemical, isolated mouse mitochondria, absorbance; Ca2+ swelling absorbance, 30 min; actives 1.4% (n = 360,000); inhibition, % at 10 µM;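 active means inhibition of 50% or more, scaled per plate between neutral and stimulator controls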
aDG glyco act – activators of alpha-DG glycosylation, primary screen, uHTS, Pro5-aDG cells, AlphaScreen; alpha-DG glycosylation AlphaScreen (IIH6); 0% Pro5, 100% B10-LARGE cell signal; activation, % at 10 µM; actives 0.22% (n = 360,000); AID 624168, 2012;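 active means activation of at least 8% versus controls, or a plate z-score of at least 8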;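 further: Pro5 are CHO cells carrying HIG-tagged alpha-DG that lacks glycosylation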
H9c2 TAG inh – inhibitors of triacylglycerol accumulation, primary screen, cell-based, uHTS, fluorescence, H9c2 | inhibition, % at 12.5 µM | actives 0.66% (n = 230,000) | AID 651582, 2012 | H9c2 cells, Nile Red lipid (TAG) fluorescence; cells loaded with 200 µM oleic acid;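 active means pattern-corrected inhibition of lipid staining of at least 50% with the nuclear-stain viability signal not falling by more than 50%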
NadD block – inhibitors of S. aureus NadD, primary screen, biochemical, colorimetric, uHTS; AID 602399, 2012; purified NadD enzyme, colorimetric absorbance read-out; actives 0.78% (n = 360,000); Nicotinate-nucleotide adenylyltransferase NadD (Staphylococcus aureus N315); inhibition, % at 20 µM; in the data active means inhibition above about 26%
NadD inh conf – inhibitors of S. aureus NadD, confirmation, biochemical, colorimetric, single concentration. shares compounds with NadD block. purified S. aureus NadD, colorimetric enzyme assay. inhibition, % at 20 µM. actives 13% (n = 2,000); in the data active means inhibition mostly above about 42%, no sharp cut-off; inactive means mostly below about 42%
Large screens that a line does not name were inactive (follow-up assays come after a bar, where shown).

O=C(Nc1nnc(-c2cccs2)o1)c1cc(-c2ccccc2)nc2ccccc12	NadD block 55 | NadD inh conf 51
CCOc1c(Cl)cc(CNc2ccc(N3CCCC3)cc2)cc1OC	H9c2 TAG inh 60.1, NadD block 32.7 | NadD inh conf inactive
Cn1cc(/C=C2\SC(=S)N(NC(=O)c3ccccc3Cl)C2=O)c2ccccc21	NadD block 40 (no result: H9c2 TAG inh)
CC1(C)CC2CC(C)(CN2S(=O)(=O)c2ccccc2[N+](=O)[O-])C1 (configuration not stated)	none
O=C(Nc1ccc2ncccc2c1)c1cccc(Br)c1	none
COc1ccc(Cn2c(SCc3cc(C)ccc3C)nc3cc(OC)c(OC)cc3c2=N)cc1	H9c2 TAG inh 112, NadD block 39 | NadD inh conf inactive
CCOC(=O)C1(CCOc2ccccc2)CCN(Cc2ccccc2O)CC1	none
C#CCCc1cocc1/C=[N+](\[O-])c1ccc(C(=O)OCC)cc1	NadD block 42 | NadD inh conf inactive
O=C(CSc1nc2ncc(Br)cc2[nH]1)c1ccc([N+](=O)[O-])cc1	none (no result: H9c2 TAG inh)
NCCCNc1nc(N)c([N+](=O)[O-])c(NC2CCCCC2)n1	none (no result: H9c2 TAG inh)
COc1ccccc1C(NC(=O)C1CCN(CCOc2ccccc2)CC1)c1ccccn1 (configuration not stated)	none
O=C(Nc1nnc(-c2ccc(Cl)cc2)o1)Nc1ccccc1Cl	none
CCc1ccc(S(=O)(=O)NCc2csc(-c3ccccc3)n2)s1	none
CCOC(=O)c1ccc(N2C(=O)c3n[nH]c(C)c3C2c2ccccn2)cc1 (configuration not stated)	aDG glyco act 4.6
Oc1ccc(Nc2nc(N3CCCC3)c3ccccc3n2)cc1	H9c2 TAG inh 52
CCC(C)Sc1ccc(-c2nc3cnccn3c2NC2CCCCC2)cc1 (configuration not stated)	none
Cc1cc(NCCCCCCCNc2cc(C)nc3cc([N+](=O)[O-])ccc23)c2ccc([N+](=O)[O-])cc2n1	NadD block 66 | NadD inh conf 65
COc1cccc(C2C3=C(N=c4s/c(=C\c5cccc(O)c5)c(=O)n42)c2ccccc2CC3)c1OC (configuration not stated)	NadD block 40.0 (no result: H9c2 TAG inh) | NadD inh conf inactive
NC1=C(Cl)C(=O)c2ccccc2C1=O	aDG glyco act 21.6, H9c2 TAG inh 65.9
COc1ccccc1CNC(=O)/C=C/c1ccc(Br)o1	H9c2 TAG inh 51, NadD block 32 | NadD inh conf inactive
O=C(N/N=C/c1ccc([N+](=O)[O-])o1)c1cc(-c2cccc(Br)c2)nc2ccccc12	NadD block 71.6 | NadD inh conf inactive
CCc1nnc(NC(=O)CSc2n[nH]c(-c3ccccc3O)n2)s1	none
Cc1cccc(CN2CCN(C3CN(Cc4ccc(F)cc4)S(=O)(=O)C3)CC2)c1 (configuration not stated)	none (no result: H9c2 TAG inh)
CCOc1cc(/C=N/NC(=O)Cn2nc([N+](=O)[O-])cc2C)cc(Br)c1OCc1ccccc1C	none (no result: H9c2 TAG inh)
NC(Cc1ccc(C(F)(F)F)cc1)c1csc(NC(=O)Nc2ccccc2Oc2ccccc2)n1 (configuration not stated)	NadD block 34.3 | NadD inh conf inactive
O=C(CSc1nnc2c3ccccc3c3ccccc3c2n1)Nc1ccccc1F	NadD block 42 | NadD inh conf inactive
CCN(CC)S(=O)(=O)c1ccc(C(=O)NNc2nc(-c3ccccc3)c3cc(Br)ccc3n2)cc1	NadD block 35 (no result: H9c2 TAG inh) | NadD inh conf inactive
COc1cccc(CN2CCC2(C)C(=O)NCc2cccc(C(F)(F)F)c2)c1OC (configuration not stated)	none
CCc1ccc2[nH]c3nc(N/N=C/c4ccc(O)cc4O)nnc3c2c1	NadD block 39.3 (no result: H9c2 TAG inh)
O=C(Nc1ccc(Cl)c(Cl)c1)N1CCSCC1	none
CC(=O)C(Cc1ccccc1)NC(=O)COC(=O)c1cc(S(=O)(=O)N2CCOCC2)ccc1F (configuration not stated)	none
CSc1ccccc1NC(=S)Nc1ccc(S(N)(=O)=O)cc1	none
CCCNc1c(F)c(F)c2c(C)c3ccccc3nc2c1F	NadD block 39 | NadD inh conf inactive
O=C(Nc1cccc(Cl)c1)c1nc[nH]c1C(=O)NCCCCNC(=O)c1[nH]cnc1C(=O)Nc1cccc(Cl)c1	H9c2 TAG inh 65, NadD block 31 | NadD inh conf inactive
CCN1CCN(Cc2ccc(NC(=O)c3ccc(C)c(NC(=O)c4c[nH]c5cc(C(F)(F)F)ccc5c4=O)c3)cc2C(F)(F)F)CC1	H9c2 TAG inh 139, NadD block 36 | NadD inh conf inactive
COc1ccc(C)cc1NC(=O)C1CCCN(S(=O)(=O)c2ccc3c(c2)CCCN3C(C)=O)C1 (configuration not stated)	none (no result: H9c2 TAG inh)
COc1ccc(Cn2c(SCc3ccc(C)cc3)nc3cc(OC)c(OC)cc3c2=N)cc1Cl	NadD block 51 (no result: H9c2 TAG inh) | NadD inh conf inactive
O=S(=O)(c1ccc(-c2ccccc2)cc1)N1CCOCC1	none
CCn1c2ccccc2c2cc(NC(=O)COC(=O)c3cc(Cl)c(N)cc3OC)ccc21	NadD block 35.8 | NadD inh conf inactive
Nc1nonc1-n1nnc(C(=O)N/N=C/c2ccc(Br)cc2)c1CSC1=NCCS1	NadD block 31.9 (no result: H9c2 TAG inh) | NadD inh conf inactive
Cn1c(CNC(=O)c2ccc3c(c2)OCO3)nnc1SCC(=O)Nc1ccccc1F	none (no result: H9c2 TAG inh)
Cc1ccc(NC(=O)c2ccc(N/N=C/c3cccc(O)c3)c([N+](=O)[O-])c2)cc1	H9c2 TAG inh 60.2, NadD block 36.2 | NadD inh conf inactive
Cc1ccccc1NC(=O)NC1(C(=O)NCC2CCCO2)CCCCC1 (configuration not stated)	none (no result: H9c2 TAG inh)
COC(=O)[C@@]12C[C@@H](CC(=O)NCC3CCCCC3)C(=O)N(CCc3ccc(OC)c(OC)c3)C1=CCC(C)(C)C2	none (no result: H9c2 TAG inh, NadD block)
CC(=O)Nc1sc2c(c1-c1nc3ccccc3s1)CN(C(C)C)CC2	H9c2 TAG inh 78.3
Cc1cc(C)n(CCNc2nc3nonc3nc2N2CCCCC2)n1	none
O=C(NCc1ccc(Cl)cc1)Nc1ccc(F)cc1	none
Cc1c(Cc2ccccc2)sc(/N=C/c2c(O)ccc3ccccc23)c1C(N)=O	NadD block 35.8 (no result: H9c2 TAG inh)
CC(=O)c1ccc(N2CCN(C(=O)Nc3ccc(F)cc3)CC2)cc1	none
CCn1c(SCC(=O)N2CCCCC2C)nc2c1c(=O)n(C)c(=O)n2C (configuration not stated)	none (no result: H9c2 TAG inh)
Brc1ccc(C2Nc3cccc4cccc(c34)N2)cc1	none

High-throughput results: PubChem, Sanford-Burnham Center for Chemical Genomics
